Assay results as given in PubChem BioAssay (Tox21).
Results filed as inconclusive are left out. Activity calls are given as the source filed them. Unless noted, calls come from the whole dose curve; as a rule, active = well fitted curve in the direction sought with a large enough effect in the repeat runs; inconclusive = weak or mixed curves; inactive = no such curve, though single readings can be large; an effect the other way counts as inactive or inconclusive.

What was measured:
[1] = qHTS assay to identify small molecule antagonists of the estrogen related receptor (ERR) signaling pathway from Tox21 library - cell viability counter screen (AID 1224834); note: nearly all actives have a fitted effect of over 30% in size
In short: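 Viability readout (CellTiter-Fluor fluorescence, 30 min at 37 C) multiplexed with the ERR assay; cells treated 17.5 h at 37 C with compounds delivered in DMSO.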

[2] = molecular target: Luciferin 4-monooxygenase (Photinus pyralis) (UniProt P08659); assay: qHTS assay to identify small molecule inhibitors of firefly luciferase (AID 1224835); note: series mostly up to about 120 µM; nearly all actives have a fitted effect of over 25% in size
Luciferin 4-monooxygenase (Photinus pyralis), sequence (P08659 whole entry, looked up): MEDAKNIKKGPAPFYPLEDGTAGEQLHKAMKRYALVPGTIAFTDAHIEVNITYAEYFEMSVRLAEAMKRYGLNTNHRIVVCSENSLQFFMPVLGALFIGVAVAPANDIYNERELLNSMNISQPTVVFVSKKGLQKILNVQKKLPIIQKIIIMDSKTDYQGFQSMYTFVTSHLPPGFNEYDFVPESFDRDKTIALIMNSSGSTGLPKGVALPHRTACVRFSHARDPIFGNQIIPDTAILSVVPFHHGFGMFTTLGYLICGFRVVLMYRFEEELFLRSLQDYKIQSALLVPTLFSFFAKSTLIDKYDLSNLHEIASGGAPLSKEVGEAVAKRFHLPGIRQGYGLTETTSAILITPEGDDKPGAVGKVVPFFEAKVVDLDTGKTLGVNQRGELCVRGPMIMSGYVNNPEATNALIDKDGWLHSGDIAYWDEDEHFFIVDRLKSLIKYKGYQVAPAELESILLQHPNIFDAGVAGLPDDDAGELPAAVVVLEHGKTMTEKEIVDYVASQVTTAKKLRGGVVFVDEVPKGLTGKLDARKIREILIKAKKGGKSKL
In short: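 Quantitative HTS format; KM concentrations of both substrates. Purified P. pyralis FLuc activity quantified from luminescence images.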

[3] = qHTS assay to identify small molecule agonists of the constitutive androstane receptor (CAR) signaling pathway - cell viability counter screen (AID 1224836); note: series mostly up to about 92 µM; nearly all actives have a fitted effect of over 45% in size
In short: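 Viability read-out: CellTiter-Fluor fluorescence after 23 h compound exposure at 37 C/5% CO2 in double-stable HepG2-CYP2B6-hCAR cells, with PK11195 present at 0.75 uM final; compounds tested in 15-point titration.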

[4] = qHTS assay to identify small molecule antagonists of the constitutive androstane receptor (CAR) signaling pathway - cell viability counter screen (AID 1224837); note: series mostly up to about 92 µM; nearly all actives have a fitted effect of over 45% in size
In short: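 Fluorescence from CellTiter-Fluor served as the viability signal. Human hepatoma HepG2 cells stably bearing hCAR and CYP2B6-2.2kb received compound plus CITCO (50 nM final) for 23 hr.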

[5] = molecular target: Nuclear receptor subfamily 1 group I member 3 (Homo sapiens) (UniProt Q14994); assay: qHTS assay to identify small molecule antagonists of the constitutive androstane receptor (CAR) signaling pathway (AID 1224838);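 note: HepG2 cells stably expressing hCAR with CYP2B6 luciferase reporter stimulated by CITCO; nearly all actives have a fitted effect of over 40% in size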
Nuclear receptor subfamily 1 group I member 3 (Homo sapiens), sequence (Q14994 whole entry, looked up): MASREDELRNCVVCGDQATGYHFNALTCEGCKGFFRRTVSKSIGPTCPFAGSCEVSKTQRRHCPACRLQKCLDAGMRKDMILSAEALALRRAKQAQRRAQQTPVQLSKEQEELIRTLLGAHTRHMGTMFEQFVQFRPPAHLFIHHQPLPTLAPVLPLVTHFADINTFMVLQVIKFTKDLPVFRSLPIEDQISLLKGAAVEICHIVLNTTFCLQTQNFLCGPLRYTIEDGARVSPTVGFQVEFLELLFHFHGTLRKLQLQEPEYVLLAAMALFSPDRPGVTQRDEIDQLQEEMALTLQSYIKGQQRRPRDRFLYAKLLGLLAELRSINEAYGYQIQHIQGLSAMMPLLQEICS
In short: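 Quantitative HTS in double-stable HepG2-CYP2B6-hCAR cells. After 4 h plating, cells get compound (15 concentrations) and CITCO at 50 nM final, incubate 24 h at 37 C, then ONE-Glo luminescence is read.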

[6] = molecular target: Nuclear receptor subfamily 1 group I member 3 (Homo sapiens) (UniProt Q14994); assay: qHTS assay to identify small molecule agonists of the constitutive androstane receptor (CAR) signaling pathway (AID 1224839);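 note: HepG2 cells stably carrying human CAR and a CYP2B6 luciferase reporter; series mostly up to about 92 µM; nearly all actives have a fitted effect of over 15% in size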
In short: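 Luminescence read-out (ONE-Glo, 30 min, room temperature) from double-stable HepG2-CYP2B6-hCAR cells exposed 24 h to 15-point compound series in presence of 0.75 uM PK11195 final.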

[7] = qHTS assay to identify small molecule antagonists of the estrogen related receptor signaling pathway with the pleiotropic PPARgamma coactivator (PGC) from Tox21 10K library - cell viability counter screen (AID 1224840; active = well fitted cell-killing curve with a large enough effect in the repeat runs, not every such curve was filed as active; note: nearly all actives have a fitted effect of over 40% in size)
In short: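 Compounds in DMSO, alongside positive and negative controls, were pinned onto PGC/ERR cells (2,000 per well). Exposure lasted 17.5 hours at 37 C, followed by a 30-minute CellTiter-Fluor incubation and fluorescence reading.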

[8] = molecular target: Thyrotropin receptor (Homo sapiens) (UniProt P16473); assay: qHTS assay to identify small molecule agonists of the thyroid stimulating hormone receptor (TSHR) signaling pathway (AID 1224843; calls by dose curve; note: nearly all actives have a fitted effect of over 45% in size)
Thyrotropin receptor (Homo sapiens), sequence (P16473 whole entry, looked up): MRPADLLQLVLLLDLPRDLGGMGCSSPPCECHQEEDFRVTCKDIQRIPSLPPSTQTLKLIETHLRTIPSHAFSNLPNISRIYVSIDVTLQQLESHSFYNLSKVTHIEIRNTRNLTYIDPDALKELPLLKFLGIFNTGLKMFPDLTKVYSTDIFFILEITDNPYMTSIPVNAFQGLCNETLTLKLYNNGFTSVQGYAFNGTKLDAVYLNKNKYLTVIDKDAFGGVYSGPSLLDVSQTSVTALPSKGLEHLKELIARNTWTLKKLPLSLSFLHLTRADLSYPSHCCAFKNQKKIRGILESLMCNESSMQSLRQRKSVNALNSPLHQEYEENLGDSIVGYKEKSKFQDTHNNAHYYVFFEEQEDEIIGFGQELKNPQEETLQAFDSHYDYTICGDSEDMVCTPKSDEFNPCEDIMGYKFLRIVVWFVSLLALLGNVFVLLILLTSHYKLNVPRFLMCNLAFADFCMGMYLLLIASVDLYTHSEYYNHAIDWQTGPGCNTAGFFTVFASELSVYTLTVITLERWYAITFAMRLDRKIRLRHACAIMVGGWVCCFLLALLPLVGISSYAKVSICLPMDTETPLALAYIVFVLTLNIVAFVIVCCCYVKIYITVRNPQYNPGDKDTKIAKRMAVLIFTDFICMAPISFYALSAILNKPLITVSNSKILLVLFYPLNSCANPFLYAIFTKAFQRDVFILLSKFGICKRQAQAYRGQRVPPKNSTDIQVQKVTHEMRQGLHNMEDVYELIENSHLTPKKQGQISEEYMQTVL
In short: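 Cell line HEK293 with TSHR; density 800/well. Exposure 30 min RT. Readout HTRF cAMP (cAMP-d2/anti-cAMP-cryptate), 1 h RT before reading.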

[9] = qHTS assay to identify small molecule agonists of the hypoxia (HIF-1) signaling pathway - cell viability counter screen (AID 1224844; calls by dose curve; note: nearly all actives have a fitted effect of over 50% in size)
In short: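 Luminescent ATP content (CellTiter-Glo, 30 min, room temperature) served as the viability measure in HRE-bla ME-180 cells exposed to compounds for 17 hrs in low-serum medium (0.5% dialyzed FBS).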

[10] = qHTS assay to identify small molecule agonists of H2AX (AID 1224845; active = well fitted activation curve with a large enough effect in the signal ratio in the repeat runs, not every such curve was filed as active; the % refers to the signal ratio)
In short: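 Wild-type CHO-K1 cells plated overnight, then exposed 3 hr at 37C to compounds at 15 concentrations (0.76% DMSO). Lysed, then HTRF anti-pH2AX(S139)-cryptate/anti-H2AX-d2 detection after 24 hr at room temperature; emissions 665 and 620 nm.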

[11] = qHTS assay to identify small molecule agonists of H2AX - cell viability counter screen (AID 1224847; calls by dose curve; note: top concentration of the series differs between compounds; nearly all actives have a fitted effect of over 30% in size)
In short: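 CHO-K1 wt, 1000 cells/well, o/n 37C; cpds 15 conc, 3 h 37C, 0.76% DMSO; CellTiter-Glo, 30 min RT, luminescence.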

[12] = qHTS RealTime-Glo MT Cell Viability Assay in HepG2 cells - 24 hour (AID 1224867); note: nearly all actives have a fitted effect of over 50% in size
In short: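 Cell number in HepG2 cultures estimated from NanoLuc luminescence generated by metabolic reduction of a prosubstrate by living cells. The homogeneous, nonlytic format allowed repeated reads at 0, 8, 16, 24, 32 and 40 h of compound exposure.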

[13] = A CellTox Green Cytotoxicity Assay to monitor cytotoxicity in HEK293 cells - 0 hour (AID 1224869); note: nearly all actives have a fitted effect of over 50% in size
In short: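 Each value comes from one timepoint of a single continuous run in which HEK293 cells with CellTox Green were exposed to compound for up to 40 h at 37 C, dye fluorescence rising with cell death.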

[14] = qHTS assay to identify small molecule agonists of the hypoxia (HIF-1) signaling pathway (AID 1224846; active = well fitted activation curve with a large enough effect in the signal ratio in the repeat runs, not every such curve was filed as active; the % refers to the signal ratio)
In short: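 Measured by blue/green FRET after loading CCF4-AM: beta-lactamase expressed from a hypoxia response element in ME-180 cells. Test agents were delivered in DMSO and left 17 hrs; cells had been plated 5 hrs earlier in low-serum (0.5% dialyzed FBS) medium.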

[15] = qHTS RealTime-Glo MT Cell Viability Assay in HEK293 cells - 32 hour (AID 1224868); note: top concentration of the series differs between compounds; nearly all actives have a fitted effect of over 50% in size
In short: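 Homogeneous bioluminescent viability format in HEK293 cells (600 cells/well). Following 5 h at 37 C/5% CO2, 23 nL compound was pintooled; the signal was measured repeatedly during 40 h incubation.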
% is set by controls: 0 for no effect and ±100 for the full control effect.

CC(C)c1ccc(C(=O)N=C(N)N)cc1S(C)(=O)=O
inactive: Potency [1] | Potency [2] | Potency [3] | Potency [4] | Potency [5] | Potency [6] | Potency [7] | Potency [8] | Potency [9] | Potency [10] | Potency [11] | Potency [12] | Potency [13]

CCCCOCCOC(=O)c1cccnc1
inactive: Potency [1] | Potency [2] | Potency [3] | Potency [4] | Potency [5] | Potency [6] | Potency [7] | Potency [8] | Potency [9] | Potency [10] | outcome [14] | Potency [11] | Potency [12] | Potency [13]

CCCCCCCCCCCCCOC(=O)CCSCCC(=O)OCCCCCCCCCCCCC
inactive: viability change, negative = cytotoxic [1] -0.449% [at 19 µM] | activity change, negative = inhibition [2] -2.08% [at 23.6 µM] | viability change, negative = cytotoxic [3] -3.39% [at 19 µM] | activity change, negative = cytotoxicity [4] -3.13% [at 19 µM] | activity, negative = inhibition [5] 5.4% [at 19 µM] | activation [6] -0.548% [at 19 µM] | viability change, negative = cytotoxic [7] 0.0068% [at 19 µM] | activation [8] -1.63% [at 19 µM] | activity change, negative = cytotoxicity [9] 4.03% [at 15.8 µM] | activation (H2AX phosphorylation) [10] 0.898% [at 31.6 µM] | activation [14] 0.146% [at 15.8 µM] | activity change, negative = cytotoxicity [11] -1.78% [at 31.6 µM] | activity change, negative = cytotoxicity [12] -1.37% [at 15.8 µM] | activity change, negative = cytotoxic [15] -0.356% [at 15.8 µM]

Nc1ccc(S(=O)(=O)NCc2ccccc2)cc1
inactive: Potency [1] | Potency [2] | Potency [3] | Potency [4] | Potency [5] | Potency [6] | Potency [7] | Potency [8] | Potency [10] | outcome [14] | Potency [11] | Potency [12] | Potency [15] | Potency [13]

O=C1OC(=O)c2c(Br)c(Br)c(Br)c(Br)c21
inactive: Potency [1] | Potency [2] | Potency [3] | Potency [4] | Potency [5] | Potency [6] | Potency [7] | Potency [8] | Potency [9] | outcome [14] | Potency [11] | Potency [12] | Potency [15]

Nc1ccn([C@H]2CS[C@@H](CO)O2)c(=O)n1
inactive: Potency [1] | Potency [2] | Potency [3] | Potency [4] | Potency [5] | Potency [6] | Potency [7] | Potency [8] | Potency [9] | Potency [10] | outcome [14] | Potency [11] | Potency [12] | Potency [13]

COC(=O)CC(C(C)=O)C(=O)OC (stereo not given)
inactive: Potency [1] | Potency [2] | Potency [3] | Potency [4] | Potency [5] | Potency [6] | Potency [7] | Potency [8] | Potency [9] | Potency [10] | outcome [14] | Potency [11] | Potency [12]

CC[C@H]1OC(=O)[C@H](C)[C@@H](O[C@H]2C[C@@](C)(OC)[C@@H](O)[C@H](C)O2)[C@H](C)[C@@H](O[C@@H]2O[C@H](C)C[C@H](N(C)C)[C@H]2O)[C@](C)(O)C[C@@H](C)C(=O)[C@H](C)[C@@H](O)[C@]1(C)O
inactive: Potency [1] | Potency [2] | Potency [3] | Potency [4] | Potency [5] | Potency [6] | Potency [7] | Potency [8] | Potency [9] | Potency [10] | Potency [11] | Potency [12] | Potency [15] | Potency [13]

CCC(C)(C)C(=O)O
inactive: Potency [1] | Potency [2] | Potency [3] | Potency [4] | Potency [5] | Potency [6] | Potency [7] | Potency [8] | Potency [9] | Potency [10] | outcome [14] | Potency [11] | Potency [12] | Potency [15] | Potency [13]

O=C1[C@@H]2[C@H]3CC[C@H](C3)[C@@H]2C(=O)N1CCCCN1CCN(c2ncccn2)CC1
inactive: Potency [1] | Potency [2] | Potency [3] | Potency [4] | Potency [5] | Potency [6] | Potency [7] | Potency [8] | Potency [9] | Potency [10] | outcome [14] | Potency [11] | Potency [12] | Potency [15] | Potency [13]

CCCCCc1ccco1
inactive: Potency [1] | Potency [2] | Potency [3] | Potency [4] | Potency [5] | Potency [6] | Potency [7] | Potency [8] | Potency [9] | Potency [10] | outcome [14] | Potency [11] | Potency [12] | Potency [15] | Potency [13]

CC1=C2[C@@H]([C@H](C)CC[C@H]2/C=C(\C)C(=O)O)[C@H](O)C1
inactive: Potency [1] | Potency [2] | Potency [3] | Potency [4] | Potency [5] | Potency [6] | Potency [7] | Potency [8] | Potency [9] | outcome [14] | Potency [11] | Potency [12] | Potency [13]

Cc1ccc(NC(=O)N(C)C)cc1NC(=O)N(C)C
inactive: Potency [1] | Potency [2] | Potency [3] | Potency [4] | Potency [5] | Potency [6] | Potency [7] | Potency [8] | Potency [9] | Potency [10] | outcome [14] | Potency [11] | Potency [12] | Potency [15] | Potency [13]

CC(C(=O)O)c1ccc(C(=O)c2cccs2)cc1 (stereo not given)
inactive: Potency [1] | Potency [2] | Potency [3] | Potency [4] | Potency [5] | Potency [6] | Potency [7] | Potency [8] | Potency [9] | Potency [10] | Potency [11] | Potency [12] | Potency [15] | Potency [13]

CC(=O)NCCO
inactive: Potency [1] | Potency [2] | Potency [3] | Potency [4] | Potency [5] | Potency [6] | Potency [7] | Potency [8] | Potency [9] | Potency [10] | outcome [14] | Potency [11] | Potency [12] | Potency [15]
